# Bioassay records deposited in PubChem BioAssay by National Center for Advancing Translational Sciences (NCATS).
# A selection: hits, their analogues and other compounds. The true share with any hit is near 8%.
# FMDV antiviral – blocks foot and mouth disease virus; 410,000 tested, 1.2% active; Potency, µM (top dose mostly 57.9 µM), actives largely listed as inhibitors; FMDV antiviral cell-based qHTS; calls by dose curve; tested in HEK293T cells; also: read-out not given here; nearly all actives have a fitted effect of over 45% in size
# HCV inh – HCV inhibition; Potency, µM (doses to about 41.8 µM), usual class: inhibitors; Huh7.5.1 HCVcc-Cre infection, luciferase reporter, 44 h; 340,000 tested, 3.4% active; active = well fitted inhibition curve with a large enough effect; inconclusive = small, poorly fitted or top-dose-only effect, or another doubt; inactive = no such curve, though single readings can be large or run the other way
#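 Cells (1,000/well) were plated 4 h before compound, then infected with HCVcc-Cre virus (~0.5 moi). After 44 h further culture, infection was read as luciferase luminescence following a 15 min substrate incubation at room temperature.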
# Lassa entry inh – inhibitors of Lassa virus binding or cell entry. Lassa virus pseudotype entry inhibition, cell reporter. Potency, µM (doses to about 37.9 µM), actives largely listed as inhibitors. 300,000 tested, 1.2% active; calls by dose curve; tested in HEK293 cells; also: nearly all actives have a fitted effect of over 50% in size
# HCMV antiviral – inhibitors of human cytomegalovirus; HFF cells, HCMV-luciferase reporter, 72 h; stronger effect = lower value; activity change, negative = inhibition, % at 57.5 µM; 410,000 tested, 4.5% active; AID 1259415; in the data active = activity change below about -60%; inconclusive = no clear call, values can overlap the other calls; inactive = above about -39%
#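 Two-dose cell screen: HFF monolayers treated with compounds and infected with luciferase-expressing HCMV at 1 PFU/cell, 72 h at 37C, then lysed for luciferase measurement.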
# SARS PLpro yeast – blocks SARS-CoV papain-like protease in a yeast assay | Potency, µM (titrated, usually from 32.9 µM), actives largely listed as activators | 330,000 tested, 0.19% active | S. cerevisiae expressing SARS-CoV PLpro, growth rescue | AID 485353; calls by dose curve; also: nearly all actives have a fitted effect of over 55% in size
# Marburg entry inh – blocks Marburg virus binding to or entry into cells. Potency, µM (doses to about 37.8 µM), most hits filed as inhibitors. 300,000 tested, 1.8% active. Marburg virus pseudotyped entry inhibition, cell reporter. AID 540276; calls by dose curve; tested in HEK293 cells
# A number is an active result; 0 = inactive; ? = inconclusive; - = no result given; [ ] = another dose, or the depositor's remark.
SMILES,FMDV antiviral,HCV inh,Lassa entry inh,HCMV antiviral,SARS PLpro yeast,Marburg entry inh
C=CCn1c(SCn2nnc3ccccc3c2=O)nc2scc(-c3cccs3)c2c1=O,-,0,0,0,0,0
O=C(Nc1cccc(C(F)(F)F)c1)C1Cc2c(-c3ccccc3Oc3ccccc3)ccnc2O1 (stereo not given),?,-,-,0,-,-
COc1ccc(C2CC(=O)c3cc(-c4nc(-c5ccc(Cl)cc5)c(C)s4)c(=O)[nH]c3C2)cc1 (stereo not given),0,-,0,0,-,0
C/C=C/C=[N+](\[O-])C(C)/C(=N/O)c1ccc(F)cc1 (stereo not given),0,0,0,-75.0,0,0
CCc1ccc(NC(=O)CN2C(C(=O)OC)=C(c3ccccc3)c3ccccc3S2(=O)=O)cc1,0,-,?,0,-,?
COc1ccccc1NC(=O)c1[nH]c(C)c(C(C)=O)c1C,0,0,0,0,0,?
O=C(NCc1ccc2c(c1)OCO2)c1ccncc1,0,0,?,0,15.8µM,0
COC(=O)c1c(NC(=O)CSc2ncnc3[nH]ncc23)sc2c1CCC2,0,0,?,-80.8,0,0
COc1ccccc1N1CCN(c2ccc(=O)n(CC(=O)NCc3ccc(F)cc3)n2)CC1,?,-,0,0,-,-
Cc1cc2c(cc1C)NC(c1cccc(Br)c1)=C(N(Cc1ccccc1)C(=O)C(=O)c1ccccc1)C(=O)N2,-,-,-,0,-,-
CCCc1cc(NCc2ccccn2)n2c(nc3ccccc32)c1C#N,0,13µM,0,0,0,0
CCSC1(SCC)N=C(N)C2(C#N)C(c3ccc(OC)c(OC)c3OC)C12C#N (stereo not given),25µM,8.9µM,?,0,0,?
Cc1nn2c(=O)cc(COC(=O)c3ccc(NC(=O)COc4ccc(Cl)cc4)cc3)nc2s1,16µM,-,?,-84,-,-
COc1ccccc1-n1cnnc1SCC(=O)Nc1cc(C(C)(C)C)nn1-c1ccccc1,0,?,0,?,0,0
Fc1ccc(-c2noc(-c3ccc4c(c3)CCO4)n2)cc1,0,0,10µM,0,0,?
O=C(c1ccccc1Cl)N1N=C(c2ccc(Br)cc2)CC1c1nc2ccccc2[nH]1 (stereo not given),0,11.2µM,?,0,0,?
O=C1C2CCCCN2C(=O)N1CCCCN1CCN(c2ccc([N+](=O)[O-])cc2)CC1 (stereo not given),20µM,?,0,0,0,?
CSc1ccc(/C=N/NC(=O)c2ccccc2Cl)cc1,0,?,8.9µM,0,0,?
O=Cc1cc2ccccc2nc1SCc1ccc(Cl)c(Cl)c1,?,0,?,-92,0,2.2µM
COc1cc(/C=N/Nc2nc(Nc3ccccc3)nc(-n3nc(C)cc3C)n2)cc(OC)c1OC,0,2.8µM,16µM,0,0,7.3µM
C=Cc1ccc(Cn2c(C(=O)O)c(CNCc3ccccc3)c3ccc(C)cc32)cc1,?,-,?,-102,-,-
CCN1CCN(Cc2c(O)ccc3c(=O)c(Oc4ccccc4Cl)c(C(F)(F)F)oc23)CC1,0,-,0,0,-,0
CCSc1nc2c(c(=O)[nH]c(=O)n2C)n1CC(O)COc1ccccc1C (stereo not given),20µM,?,0,0,0,?
COC(=O)[C@]12C[C@H](CC(=O)NCc3cccs3)C(=O)N(Cc3ccc4c(c3)OCO4)C1=C[C@H](COCc1ccccc1)O[C@@H]2C,-,-,-,0,-,-
COC(=O)Nc1ccc(S(=O)(=O)N2CCCc3ccccc32)cc1,0,3.16µM,0,-61.6,0,?
SMILES,FMDV antiviral,HCV inh,Lassa entry inh,HCMV antiviral,SARS PLpro yeast,Marburg entry inh
c1coc(CN(Cc2cccs2)Cc2nnnn2C2CCCCC2)c1,0,0,0,?,0,0
Cn1cc(C(=O)c2ccc(Cl)cc2Cl)cc1C(=O)O,0,0,0,0,0,?
COC(=O)C1=C(c2cccc(OCc3ccccc3)c2)C[C@@H]2CC[C@H]1N2C(=O)NCc1ccc(N(C)C)cc1,0,13µM,-,0,0,-
COCCCNC(=O)c1sc2nc(C)c(C(=O)Nc3ccc(Cl)cc3)c(-c3ccc(Br)cc3)c2c1N,0,-,0,-76,-,?
Cn1cc(C(=O)c2ccc(Cl)cc2Cl)cc1C(=O)N/N=C(\N)COc1ccccc1,0,0,?,0,0,?
CCN(CC)c1ccc(NC(=S)NC(=O)c2cccs2)cc1,0,12.6µM,-,-100.9,0,-
COc1ccc(N(C)S(=O)(=O)c2cccc(C(=O)Nc3ccc4c(c3)OCCO4)c2)cc1,0,10µM,?,0,0,10µM
CCC1CN(C(=O)Nc2ccccc2C(F)(F)F)c2ccccc2S1 (stereo not given),0,-,0,0,-,-
COc1ccc(Cl)cc1NC(=O)CSc1nc(-c2ccco2)cc(C(F)(F)F)n1,0,-,0,?,-,?
COC(=O)c1c(-c2ccsc2)sc2ccc(-c3cc(OC)c(OC)c(OC)c3)cc12,?,?,-,0,0,-
COc1cccc(CN(C)C(=O)CNC(=O)c2cccs2)c1OC,0,0[8.37 µM],?,0,0,0
O=C(N/N=C/c1ccccc1)c1ccco1,0,0,?,0,0,?
Cc1ccccc1-c1nc(CN2CCC(C(=O)NCCN3CCOCC3)CC2)c(C)o1,0,0,0,0,0,?
O=C(NCc1ccccc1)[C@H]1[C@H](CO)[C@H]2Cn3c(cccc3=O)[C@H]2N1Cc1ccccc1F,-,-,-,0,-,-
CCC1CCCCN1C(=O)CSc1nc(-c2ccc(OC)cc2)cc(C(F)(F)F)n1 (stereo not given),?,-,0,?,-,0
CCN1CCCC1CN(Cc1cc2ccc(C)c(C)c2[nH]c1=O)C(=O)Nc1ccccc1OC (stereo not given),0,?,0,0,0,18µM
CCOc1ccc(/C=C/C(=O)Nc2ccc(C(N)=O)cc2)cc1OC,0,0,0,0,0,?
Cc1ccccc1C(O)c1nnc(Nc2ccc(Oc3ccccc3)cc2)s1 (stereo not given),-,-,-,0,-,-
COc1cc2cnncc2cc1OC,0,0,0,0,0,0
O=C(CCc1ccc(S(=O)(=O)N2CCOCC2)cc1)N/N=C/c1ccc(O)c(O)c1O,39.8µM,0,0,-97.9,?,0
Cc1ccc(C(=O)O/N=C(\N)c2ccccn2)c(C)c1,0.89µM,?,0.79µM,-69,0,0.63µM
CC(=O)c1cc(-c2ccccc2)n(CCC(=O)Nc2nc3c(C)cccc3s2)c1C,0,-,0,0,-,-
CSC1SCC2C(=O)N(C)C(C(C)C)C(=O)OCC(NC(=O)c3cnc4ccccc4n3)C(=O)NC(C)C(=O)N(C)C1C(=O)N(C)C(C(C)C)C(=O)OCC(NC(=O)c1cnc3ccccc3n1)C(=O)NC(C)C(=O)N2C (stereo not given),0,?,?,-98.9,-,?
CCC(C)c1ccc(C(CC)NC(=O)C2CCCO2)cc1 (stereo not given),?,10µM,-,0,0,-
CCCCOc1ccc(CNC(=O)CCCN2C(=O)CSc3c2c(C)nn3-c2ccccc2)cc1,0,-,?,-70,-,-
CCN(C(=O)c1ccc(=O)[nH]c1)c1c(N)n(Cc2ccccc2)c(=O)[nH]c1=O,0,0,-,0,0,-
COc1ccccc1N(C)S(=O)(=O)c1ccc(C(=O)Nc2nccs2)cc1,0,11.2µM,-,?,0,-
COc1cc(C2C(=O)N(C3CCCCCC3)CC(=O)N2Cc2ccccc2)ccc1OC(C)C (stereo not given),0,-,0,?,-,-
CCOc1ccc(CCNS(=O)(=O)c2ccc(-c3ccc(=O)[nH]n3)o2)cc1OCC,0,0,-,0,0,-
